Experimental data published in PubChem BioAssay (Tox21).
Results filed as inconclusive are left out. Entries that show only a call come without a potency. Active and inactive are the calls of the source. The call rests on the fitted dose curve; in most records, active means well fitted activation curve with a large enough effect in the signal ratio in the repeat runs (not every such curve was filed as active); inconclusive means weak or mixed curves, or effect the other way; inactive means no such curve, though single readings can be large or run the other way; the % refers to the signal ratio.

The compounds below were run against Glucocorticoid receptor (Homo sapiens) (UniProt P04150) (assay: qHTS assay to identify small molecule agonists of the glucocorticoid receptor (GR) signaling pathway (AID 720691)). Conditions: GR-bla HeLa, beta-lactamase reporter ratio, 18 h; series mostly up to 62.4 µM.
Chain of Glucocorticoid receptor (Homo sapiens) (P04150 whole entry, looked up): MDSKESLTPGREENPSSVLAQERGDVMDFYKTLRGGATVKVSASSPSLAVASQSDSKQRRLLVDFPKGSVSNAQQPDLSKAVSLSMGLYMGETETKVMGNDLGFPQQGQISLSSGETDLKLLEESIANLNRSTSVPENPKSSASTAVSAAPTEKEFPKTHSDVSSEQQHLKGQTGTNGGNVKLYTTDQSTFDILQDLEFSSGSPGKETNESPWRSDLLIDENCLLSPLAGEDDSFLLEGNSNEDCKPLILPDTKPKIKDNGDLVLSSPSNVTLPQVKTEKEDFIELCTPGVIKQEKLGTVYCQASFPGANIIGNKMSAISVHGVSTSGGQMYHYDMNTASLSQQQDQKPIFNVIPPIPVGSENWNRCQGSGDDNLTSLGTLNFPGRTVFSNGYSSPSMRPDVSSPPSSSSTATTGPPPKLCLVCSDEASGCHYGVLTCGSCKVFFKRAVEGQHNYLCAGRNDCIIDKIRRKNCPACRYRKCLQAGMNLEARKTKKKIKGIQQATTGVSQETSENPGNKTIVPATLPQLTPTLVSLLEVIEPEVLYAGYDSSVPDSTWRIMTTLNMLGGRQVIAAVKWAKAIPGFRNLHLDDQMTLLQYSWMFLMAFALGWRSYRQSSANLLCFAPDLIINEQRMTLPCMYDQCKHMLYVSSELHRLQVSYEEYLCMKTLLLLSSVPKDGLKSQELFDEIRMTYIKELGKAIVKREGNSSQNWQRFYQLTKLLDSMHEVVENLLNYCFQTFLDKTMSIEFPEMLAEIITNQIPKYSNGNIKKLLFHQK
From the text: U.S. Tox21 Program National Center for Advancing Translational Sciences [NCATS] NIH Chemical Genomics Center [NCGC] U.S. Environmental Protection Agency [EPA] National Institutes of Environmental Health Sciences [NIEHS] National Toxicology Program [NTP] U.S. Food and Drug Administration [FDA] Tox21 Assay Overview: The Glucocorticoid receptor (GR) is one of the members of the nuclear receptor family of ligand-dependent transcription factors. GR plays a critical role in carbohydrate, protein and lipid metabolisms and programmed cell death. CellSensor GR-bla HeLa cell line (Invitrogen) contains a beta-lactamase reporter gene under the control of the glucocorticoid response element stably integrated into HeLa cells, a cervical cancer cell line that expresses glucocorticoid receptor. The activation of the reporter gene under culture conditions can be detected by fluorescence intensity. This cell line has been used to screen the Tox21 10K compound library and to identify the compounds that activate the GR signaling.
Tox21 Assay Protocol Summary: The GR-bla HeLa cells were dispensed at 1500 cells/6 ul/well in 1536-well black wall/clear bottom plates using a Multidrop Combi (ThermoFisher Scientific, Waltham, MA) dispenser. After the assay plates were incubated at a 37 C/5% CO2 incubator for 4 hours, 23 nL of compounds dissolved in DMSO, positive controls or DMSO only was transferred to the assay plate by a pintool station (Kalypsys, San Diego, CA). The plates were incubated at 37 C for 18 hours. After 1 uL of LiveBLAzerTM B/G FRET substrate was added using a Flying Reagent Dispenser (Aurora Discovery, San Diego, CA), the plates were incubated at room temperature for 2 hours, and fluorescence intensity was measured by an Envision plate reader (PerkinElmer, Shelton, CT).

Row | SMILES | Potency
1 | CC(C)COC(=O)C(C)C | inactive
2 | CN(C)CCn1nnnc1SCC1=C(C(=O)O)N2C(=O)[C@@H](NC(=O)Cc3csc(N)n3)[C@H]2SC1 | inactive
3 | Nc1nc(F)nc2c1ncn2[C@@H]1O[C@H](CO)[C@@H](O)[C@@H]1O | inactive
4 | CC(C)(C)OC(=O)N1C[C@@H](F)C[C@H]1C(=O)O | inactive
5 | Cc1cc(C)cc(OCC2CNC(=O)O2)c1 (stereo not given) | inactive
6 | COC(=O)c1ccc(C(=O)OC)c(C(=O)OC)c1 | inactive
7 | CC(O)CN(CCCN(C)C)CCCN(C)C (stereo not given) | inactive
8 | O=C(O)c1cccc(C(=O)O)n1 | inactive
9 | COc1nc(C)nc(N)n1 | inactive
10 | CC(C)=CCC/C(C)=C/C(=O)O | inactive
11 | CCCCCCCCCCCCI | inactive
12 | NC(=O)c1ncn([C@@H]2O[C@H](CO)[C@@H](O)[C@H]2O)c1O | inactive
13 | C#CC(O)C(CC)CCCC (stereo not given) | inactive
14 | CC(CCO)CCCC(C)(C)O (stereo not given) | inactive
15 | CC(=O)CCc1ccc(O)cc1 | inactive
16 | CN(C)C(=O)C(CCN1CCC(O)(c2ccc(Cl)cc2)CC1)(c1ccccc1)c1ccccc1 | inactive
17 | CCN1CCN(c2cc3c(cc2F)c(=O)c(C(=O)O)cn3C2CC2)CC1 | inactive
18 | NC1CCN(c2cccc(Cl)n2)CC1 | inactive
19 | COC(C(=O)O)c1ccccc1 (stereo not given) | inactive
20 | NC(=O)CCCCC1CCSS1 (stereo not given) | inactive

Row | SMILES | Potency
21 | COC(=O)CCCC(=O)O | inactive
22 | CC1=CC(C)C(C=O)C(C)C1 (stereo not given) | inactive
23 | CCN(CC)S(=O)(=O)c1ccc(C(=O)O)cc1 | inactive
24 | CC1=CC(=O)CCC1 | inactive
25 | O=[N+]([O-])c1ccc(CCO)cc1 | inactive
26 | CC12CCC(CC1=O)C2(C)C (stereo not given) | inactive
27 | CC(C)c1cccc(O)c1 | inactive
28 | CCCCC=O | inactive
29 | COCCOC(=O)CC#N | inactive
30 | C=C(C)C(=O)OCCCCCCCCCCCCCCCCCC | inactive
31 | C[C@H]1O[C@@H](n2cc(F)c(=O)[nH]c2=O)[C@H](O)[C@@H]1O | inactive
32 | O=C(O)/C=C/c1ccc(/C=C/C(=O)O)cc1 | inactive
33 | O=Cc1ccccc1[N+](=O)[O-] | inactive
34 | Cc1ccc(N)cc1[N+](=O)[O-] | inactive
35 | CCCCNc1ccccc1 | inactive
36 | CCCCCCCCCCCCCCCCCC(=O)OCCCCCCCCCCCCCC(C)C | inactive
37 | CCCOCC(C)OCC(C)O (stereo not given) | inactive
38 | C1=C\CC/C=C\CC/C=C\CC/1 | inactive
39 | CC(C)(O)Cc1ccccc1 | inactive
40 | C=C(C)C(=O)NCCCN(C)C | inactive
